Structures are written as SMILES. “And” between values parts separate entries of the source, which are not always exact repeats. Equal entries are not always repeated. Records with an inconclusive call do not appear. Some compounds were tested as several samples or in several runs, with calls that do not always agree. The source made the active and inactive calls. Unless noted, the call rests on the fitted dose curve; in most records, active means well fitted curve in the direction sought with a large enough effect in the repeat runs; inconclusive means weak or mixed curves; inactive means no such curve, though single readings can be large; an effect the other way counts as inactive or inconclusive.

The nature of assay [1]: qHTS assay to identify small molecule antagonists of the thyroid receptor (TR) signaling pathway - cell viability counter screen (AID 743064). Further: nearly all actives have a fitted effect of over 50% in size. Further: potency means the concentration at half of the fitted maximal effect. The procedure, abridged: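 In rat pituitary GH3.TRE-Luc reporter cells co-exposed to compound and 1 nM T3 for 23.5 h, cytotoxicity was assessed with CellTiter-Fluor in the same wells, read by fluorescence.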
(qHTS replaces the single test concentration by a dilution series.)

The subject of assay [2] is thyroid hormone receptor (rat, GH3 cells). Description: qHTS assay to identify small molecule agonists of the thyroid receptor (TR) signaling pathway (AID 743066; calls by dose curve).
The target in assay [3] is Estrogen receptor (Homo sapiens) (UniProt P03372). Description: qHTS assay to identify small molecule antagonists of the estrogen receptor alpha (ER-alpha) signaling pathway (AID 743069; active means well fitted curve in the direction sought with a large enough effect in the signal ratio in the repeat runs, not every such curve was filed as active; the % refers to the signal ratio). The procedure, abridged:
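In this cell-based reporter format, GripTite HEK293 cells harbouring ER-alpha-UAS-bla were grown overnight with 2% charcoal-stripped FBS, dosed with DMSO-dissolved compounds, then challenged with 17beta-estradiol. After 18 hr at 37C, beta-lactamase activity was detected by FRET fluorescence.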

The nature of assay [4]: qHTS assay to identify small molecule antagonists of the estrogen receptor alpha (ER-alpha) signaling pathway - cell viability counter screen (AID 743074; calls by dose curve; further: nearly all actives have a fitted effect of over 45% in size).
Assay [5] addresses Estrogen receptor (Homo sapiens) (UniProt P03372). Description: qHTS assay to identify small molecule agonists of the estrogen receptor alpha (ER-alpha) signaling pathway (AID 743075; calls by dose curve).
For assay [6] the target is unchanged. Description: qHTS assay to identify small molecule agonists of the estrogen receptor alpha (ER-alpha) signaling pathway using the BG1 cell line (AID 743079). Further: nearly all actives have a fitted effect of over 20% in size. Further: potency means the concentration at half of the fitted maximal effect.
Assay [7] can be described thus: qHTS assay to identify small molecule antagonists of the estrogen receptor alpha (ER-alpha) signaling pathway using the BG1 cell line (AID 743080; calls by dose curve;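 further: BG1 cells stimulated with 17beta-estradiol alongside compound; series mostly up to about 70 µM; nearly all actives have a fitted effect of over 25% in size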). The procedure, abridged: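 Readout is ONE-Glo luminescence, taken 30 min at room temperature after reagent addition, preceded by a CellTiter-Fluor viability read; BG1-Luc-4E2 cells had received compound and 17beta-estradiol for 21.5 h at 37 C.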

Assay [8] can be described thus: qHTS assay to identify small molecule antagonists of the estrogen receptor alpha (ER-alpha) signaling pathway using the BG1 cell line - cell viability counter screen (AID 743081).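 Further: compound given together with 17beta-estradiol as the ER stimulus; nearly all actives have a fitted effect of over 45% in size.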 Further: potency means the concentration at half of the fitted maximal effect. On activity change, negative = cytotoxicity: series mostly up to about 70 µM.
For another assay, the target named is Aromatase (Homo sapiens) (UniProt P11511). Description: qHTS assay to identify aromatase inhibitors (AID 743083). Further: nearly all actives have a fitted effect of over 55% in size. Further: potency means the concentration at half of the fitted maximal effect. On activity, negative = inhibition: series mostly up to about 70 µM.
On the % scale 0 is the no-effect control and ±100 the full control effect.

Sequence of Estrogen receptor (Homo sapiens) (P03372 whole entry, looked up): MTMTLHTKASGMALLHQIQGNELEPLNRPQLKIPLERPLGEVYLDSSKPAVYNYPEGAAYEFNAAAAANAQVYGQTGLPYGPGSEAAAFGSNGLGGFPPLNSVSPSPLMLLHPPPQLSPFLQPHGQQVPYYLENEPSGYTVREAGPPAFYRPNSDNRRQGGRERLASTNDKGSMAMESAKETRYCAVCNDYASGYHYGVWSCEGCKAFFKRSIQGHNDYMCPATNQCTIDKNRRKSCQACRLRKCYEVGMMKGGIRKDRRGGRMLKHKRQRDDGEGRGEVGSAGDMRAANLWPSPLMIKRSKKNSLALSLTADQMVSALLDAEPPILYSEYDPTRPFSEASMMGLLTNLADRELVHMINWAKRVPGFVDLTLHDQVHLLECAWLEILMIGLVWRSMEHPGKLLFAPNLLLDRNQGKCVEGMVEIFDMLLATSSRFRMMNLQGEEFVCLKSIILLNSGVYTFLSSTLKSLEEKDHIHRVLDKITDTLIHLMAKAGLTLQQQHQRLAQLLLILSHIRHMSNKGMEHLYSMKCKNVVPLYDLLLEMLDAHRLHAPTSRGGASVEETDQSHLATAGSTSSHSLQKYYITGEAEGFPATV
Sequence of Aromatase (Homo sapiens) (P11511 whole entry, looked up): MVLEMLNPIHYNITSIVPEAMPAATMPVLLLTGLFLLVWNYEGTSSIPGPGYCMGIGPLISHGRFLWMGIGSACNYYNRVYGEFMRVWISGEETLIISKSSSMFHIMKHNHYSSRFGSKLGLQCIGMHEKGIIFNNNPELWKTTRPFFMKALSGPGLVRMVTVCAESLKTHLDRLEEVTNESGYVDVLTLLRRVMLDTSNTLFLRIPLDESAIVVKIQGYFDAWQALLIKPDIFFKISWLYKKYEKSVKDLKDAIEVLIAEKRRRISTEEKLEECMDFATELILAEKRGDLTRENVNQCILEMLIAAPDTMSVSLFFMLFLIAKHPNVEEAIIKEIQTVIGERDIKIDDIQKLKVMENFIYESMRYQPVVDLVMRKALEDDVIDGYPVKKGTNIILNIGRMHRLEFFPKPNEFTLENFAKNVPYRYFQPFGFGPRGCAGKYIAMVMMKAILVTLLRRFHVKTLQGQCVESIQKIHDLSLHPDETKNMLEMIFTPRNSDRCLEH

On to `Cc1cc2c(cc1S(N)(=O)=O)S(=O)(=O)CCC2`, for which the Potency entry (in [1]; in assay [5]; in [6]; in assay [8]; with Aromatase (Homo sapiens)) was “inactive” throughout. In addition, the compound was called inactive in assay [2], in assay [3], in [4] and in assay [7].
With `CC(C)NCC(O)c1ccc(NS(C)(=O)=O)cc1` (stereo not drawn), the Potency entry in [1] and in [8] was “inactive” in each case. The compound was classed as inactive in assay [2] and in [4].
As for `CCCCCOC(=O)CCCCC`, the Potency entry (in assay [1]; in assay [5]; in assay [6]; in assay [8]; with Aromatase (Homo sapiens)) was “inactive” throughout. Moreover, the result in assay [2], in assay [3] and in [7] was inactive.
For the compound `CC(C)(C)c1ccc(O)c(O)c1`, the Potency in [1] is 70.9 µM (active) and 56.1 µM (active); with Aromatase (Homo sapiens), “inactive and 12.6 µM (active)”. Moreover, the compound was classed as inactive in [2] and in assay [4]. Besides, the Potency entry in assay [8] is “inactive”.
For `C=C(C)CS(=O)(=O)O`, the Potency result (in assay [1]; in [5]; in [6]; in [8]; in the assay with Aromatase (Homo sapiens)) was “inactive” each time. Also, the result in assay [2], in assay [3], in assay [4] and in [7] was inactive.
In the case of `NCCc1cnc[nH]1`, the Potency entry (in [1]; in assay [8]; with Aromatase (Homo sapiens)) was “inactive” throughout. The outcome in assay [2] and in [4] was inactive.
As to `COC(=O)c1cc(C(=O)OC)cc(S(=O)(=O)O)c1`, the Potency entry (in assay [1]; in assay [8]; in the assay with Aromatase (Homo sapiens)) was “inactive” throughout. Further, the result in assay [2] and in assay [4] was inactive.
Take `O=C(O)CNC(=O)c1ccc([N+](=O)[O-])cc1`: the Potency result (in assay [1]; in assay [8]; with Aromatase (Homo sapiens)) was “inactive” each time. The compound was called inactive in assay [2] and in [4].
In the case of `COc1ccccc1OCC(O)CN1CCN(CC(=O)Nc2c(C)cccc2C)CC1` (stereo not drawn), the Potency entry (in [1]; in [5]; in [6]; in [8]; with Aromatase (Homo sapiens)) was “inactive” in each case. In addition, the result in assay [2], in assay [3], in [4] and in assay [7] was inactive.
`COC(=O)c1c(Cl)c(Cl)c(C(=O)OC)c(Cl)c1Cl`: the Potency entry (in assay [1]; in assay [5]; in assay [6]; in assay [8]; with Aromatase (Homo sapiens)) was “inactive” throughout. Also, the result in [2], in assay [4] and in assay [7] was inactive.
As to `CCC(C)C1CCCCC1=O` (stereo not drawn), the Potency entry (in [1]; in [5]; in assay [6]; in [8]; with Aromatase (Homo sapiens)) was “inactive” throughout. In addition, the result in [2], in assay [3], in [4] and in assay [7] was inactive.
For `CC(=O)Nc1c(I)cc(I)c(C(=O)O)c1I`, the Potency result (in assay [1]; in assay [5]; in [6]; in [8]; in the assay with Aromatase (Homo sapiens)) was “inactive” throughout. The compound was classed as inactive in assay [2], in [4] and in assay [7].
Consider `C=C1CC[C@H]2C[C@@H]1C2(C)C`, for which the Potency entry (in assay [1]; in [5]; in [6]; in assay [8]; in the assay with Aromatase (Homo sapiens)) was “inactive” in each case. Besides, the result in assay [2], in assay [3], in [4] and in assay [7] was inactive.
Take `O=C(CCCN1CCN(c2ccccn2)CC1)c1ccc(F)cc1`: the Potency entry (in assay [1]; in [8]; with Aromatase (Homo sapiens)) was “inactive” in each case. Besides, the result in assay [2] and in assay [4] was inactive.
For the compound `CCCCCCCCCCCCCC=O`, the activity change, negative = cytotoxic in assay [1] was -8.15% [at 8.44 µM] (inactive). Further, the values for the activation in [2] and in assay [5] were 0.523% [at 8.08 µM] (inactive) and 2.95% [at 6.71 µM] (inactive), respectively. For the same compound, the activity, negative = inhibition in assay [3] is -10.5% [at 6.71 µM] (inactive); in the assay with Aromatase (Homo sapiens) it was -2.09% [at 8.47 µM] (inactive). Also, the activity, negative = cytotoxicity in [4] is -17.6% [at 6.72 µM] (inactive). Also, the Potency in assay [6] is 2.69 µM (active). In addition, in assay [7], the activity change, negative = inhibition is 0.386% [at 8.47 µM] (inactive). The activity change, negative = cytotoxicity in [8] is -2.15% [at 8.47 µM] (inactive).
In the case of `NC(CSCC(=O)O)C(=O)O` (stereo not drawn), the Potency entry (in assay [1]; in [5]; in assay [6]; in assay [8]; with Aromatase (Homo sapiens)) was “inactive” each time. Moreover, the call in assay [2], in assay [3], in assay [4] and in [7] was inactive.
As for `O=C1OC(=O)C2CCCCC12` (stereo not drawn), the Potency result (in assay [1]; in assay [5]; in [6]; in assay [8]; with Aromatase (Homo sapiens)) was “inactive” each time. For the same compound, the compound was called inactive in assay [2], in [3], in assay [4] and in assay [7].
`CCCCOCCOCCOCc1cc2c(cc1CCC)OCO2`: the Potency result (in [1]; in assay [8]; with Aromatase (Homo sapiens)) was “inactive” in each case. The call in assay [2] and in [4] was inactive.
Consider `O=C(O)CCCl`, for which the Potency entry (in assay [1]; in [5]; in assay [6]; in assay [8]; in the assay with Aromatase (Homo sapiens)) was “inactive” each time. Further, the compound was classed as inactive in [2], in [3], in assay [4] and in assay [7].
In the case of `CCc1ccc(O)c(OC)c1`, the Potency entry (in assay [1]; in [8]; with Aromatase (Homo sapiens)) was “inactive” in each case. For the same compound, the call in [2] and in assay [4] was inactive.
Consider `CCOC(=O)C(=O)OCC`, for which the Potency result (in assay [1]; in assay [5]; in assay [6]; in [8]; with Aromatase (Homo sapiens)) was “inactive” in each case. The result in assay [2], in [3], in assay [4] and in [7] was inactive.
For `COc1ccc(CCN(C)CCCC(C#N)(c2cc(OC)c(OC)c(OC)c2)C(C)C)cc1OC` (stereo not drawn), the Potency in assay [1] was 29.8 µM (active). Also, the result in assay [2] and in assay [4] was inactive. The Potency entry in the assay with Aromatase (Homo sapiens) is “inactive”.
For `CCN1CCC[C@H]1CNC(=O)c1c(O)c(Cl)cc(Cl)c1OC`, the Potency entry (in assay [1]; in assay [5]; in [6]; in assay [8]; with Aromatase (Homo sapiens)) was “inactive” in each case. Moreover, the call in assay [2], in [3], in assay [4] and in assay [7] was inactive.
As for `CC(=O)OC/C=C(\C)CC/C=C(\C)CCC=C(C)C`, the Potency entry (in [1]; in assay [5]; in assay [6]; in assay [8]; in the assay with Aromatase (Homo sapiens)) was “inactive” throughout. The outcome in assay [2], in assay [3] and in assay [4] was inactive.
For the compound `O=C(O)COc1nn(Cc2ccccc2)c2ccccc12`, the Potency entry (in assay [1]; in assay [5]; in assay [6]; in assay [8]; in the assay with Aromatase (Homo sapiens)) was “inactive” throughout. Moreover, the compound was classed as inactive in assay [2], in [3], in assay [4] and in assay [7].
As to `NC(=O)c1cn(Cc2c(F)cccc2F)nn1`, the Potency result in [1] and in [8] was “inactive” throughout. Also, the compound was called inactive in [2] and in assay [4].
As for `Cn1cc(S(C)=O)c(=O)c2ccc(F)cc21` (stereo not drawn), the Potency result (in [1]; in assay [5]; in [6]; with Aromatase (Homo sapiens)) was “inactive” throughout. Besides, the result in assay [2], in assay [3] and in [7] was inactive.
Turning to `O=S(O)CO`, the Potency entry (in assay [1]; in [5]; in [8]; in the assay with Aromatase (Homo sapiens)) was “inactive” each time. Moreover, the compound was classed as inactive in [2], in assay [3], in [4] and in assay [7]. For the same compound, the Potency in assay [6] was 26.6 µM (active).
Regarding `CN(C)CCCN1c2ccccc2CCc2ccc(Cl)cc21`, the Potency is 10.6 µM (active) and 10.9 µM (active) in assay [1]; 54.5 µM (active) in [8]. The outcome in assay [2] and in assay [4] was inactive. Besides, in the assay with Aromatase (Homo sapiens), the Potency entry was “inactive”.
Regarding `Nc1ccc(S(=O)(=O)Nc2ccnn2-c2ccccc2)cc1`, the Potency result (in [1]; in assay [5]; in assay [6]; in [8]; in the assay with Aromatase (Homo sapiens)) was “inactive” throughout. For the same compound, the result in assay [2], in [3], in assay [4] and in [7] was inactive.
Consider `Nc1c[n+](N2CCOCC2)no1`, for which the Potency result (in [1]; in assay [5]; in assay [6]; in assay [8]; in the assay with Aromatase (Homo sapiens)) was “inactive” throughout. Also, the compound was called inactive in assay [2], in assay [3] and in assay [7].
Take `CCCc1cc(C(N)=S)ccn1`: the Potency entry (in assay [1]; in assay [5]; in assay [6]; in assay [8]; in the assay with Aromatase (Homo sapiens)) was “inactive” each time. The result in assay [2], in assay [3], in assay [4] and in [7] was inactive.
Regarding `N=C(N)c1ccc(OCCCOc2ccc(C(=N)N)cc2)cc1`, the Potency entry in assay [1], in assay [5], in assay [6] and in assay [8] was “inactive” in each case. Moreover, the compound was classed as inactive in assay [2], in assay [3] and in assay [7].
In the case of `ClC(Cl)(Br)Br`, the Potency entry (in [1]; in [5]; in assay [6]; in assay [8]; with Aromatase (Homo sapiens)) was “inactive” throughout. Besides, the compound was classed as inactive in assay [2], in [3], in assay [4] and in assay [7].
Turning to `C=CCCCCCCCCC=O`, the Potency result (in assay [1]; in [5]; in [6]; in assay [8]; in the assay with Aromatase (Homo sapiens)) was “inactive” each time. For the same compound, the result in assay [2], in assay [4] and in assay [7] was inactive.

The values are drawn from PubChem BioAssay (Tox21).
